This is an account of results in the OligoGym collection.
Note: reference of the scale not given here.

In the first assay the target is TMEM156. Put plainly: pooled miR-30 sensor sort-seq; sequence = guide strand. The conditions noted are these: shRNA.
Turning to TAGATTGCAAACACACTTCCAG, the sensor-assay potency score (higher = more potent) is 0.703.
In the case of TTTGCTTTCACTTCCATTGATC, the sensor-assay potency score (higher = more potent) was -0.423.
Turning to TTTGTCTCTATGACTCTGCCAC, the sensor-assay potency score (higher = more potent) was -0.207.

The target in a further assay is TMEM158. Described as above. The conditions noted are these: shRNA.
TTAAACATCTGCTTTTCGGAAC displayed a sensor-assay potency score (higher = more potent) of -0.542.
TGATGTTGCACGGCGCCGCCGC had a sensor-assay potency score (higher = more potent) of -0.887.
As for AAGAGCAGTAGGTCGCACTGGA, the sensor-assay potency score (higher = more potent) came to 0.351.
In turn, TAGCAATTTAATCTTTTTGTTT had a sensor-assay potency score (higher = more potent) of -1.1.
Still for that read-out and setting: next, TACGGTTCAGCCGCCAGCCCGG: -1.31; ATGACCAGGGTCATGAAGCAGG: -1.09.
In turn, TTTTCTGCCATGAATCTAGGGC came in with a sensor-assay potency score (higher = more potent) of -0.129.
Same read-out and setting: next, TCGCACTGGAAGCCCCGCGGGC: -1.57; TATAAAACAAATACACAGGATT: -0.653; TAACGATAACTACAGCACGAAG: -1.77.
For TCCAGGCTGAAGTCTAGGCAGC, the sensor-assay potency score (higher = more potent) is -1.79.
TAGGTCGCACTGGAAGCCCCGC came in with a sensor-assay potency score (higher = more potent) of -0.714.

For a further assay, the target named is TMEM18. The description is as above. To be noted: shRNA.
With ATAATCTCCAGTTCATCGCAGC, the sensor-assay potency score (higher = more potent) is -0.328.
In turn, TATATTTATAATTAGTACTAGT registered a sensor-assay potency score (higher = more potent) of -0.393.
In turn, TATTTCGAAAATAATCTCCAGT registered a sensor-assay potency score (higher = more potent) of -0.177.
On the same count and under the same terms, the value for TCTGTAGTCTGTAGCTTCGGGA was -0.977; that for TAGCTTCGGGAGGACAAGCAGG was -1.33.
For TATTTAAATAAAACAACGGTTT, the sensor-assay potency score (higher = more potent) was -1.16.
TATAGAAATGAACATCCCCCTG displayed a sensor-assay potency score (higher = more potent) of -1.12.
On to TAGACTAAGATGACTAGACACA, for which the sensor-assay potency score (higher = more potent) was -0.939.
Consider TAGTCTGTAGCTTCGGGAGGAC, for which the sensor-assay potency score (higher = more potent) is -0.482.
ATCTGTAGTCTGTAGCTTCGGG came in with a sensor-assay potency score (higher = more potent) of -0.359.
TTTCAAACCATGAGTCAGCTGG showed a sensor-assay potency score (higher = more potent) of 0.141.
ATAACCACAATGATCATGGCAT showed a sensor-assay potency score (higher = more potent) of 0.502.

The next assay concerns the target TMEM200C. The description is as above. The conditions noted are these: shRNA.
TTGAGCTTGTCAGAGTGCAGGT yielded a sensor-assay potency score (higher = more potent) of 0.387.
Still for that read-out and setting: next, TTTTGGTCTTCTTGTCCCGGTT: -1.07; TTGGCTTTCCGCTTGCGCTTGG: 0.0739; TTGCGCTTGGGTATCTGGCTTG: -0.405.
Turning to TTGTAAACTGCCTCTGCACCGG, the sensor-assay potency score (higher = more potent) was -0.336.
Turning to TTCTTGTCCCGGTTCTCGTGGA, the sensor-assay potency score (higher = more potent) was -0.413.
On the same count and under the same terms, the value for ATTTTGGTCTTCTTGTCCCGGT was -0.495.
The same measure, in the same setting: next, TCCAGTTCTTCTTCTACCCCTA: -0.433; TTTCACCACCACCACGTCGTTC: -1.27; TTGACCAGCTACTGCGTCCAAG: -1.14.
With AATCATGATGAGTTTCTCCTTG, the sensor-assay potency score (higher = more potent) was -0.235.
Consider TTTGCTGCCACTGCTACTGCTG, for which the sensor-assay potency score (higher = more potent) is -0.287.
